Results reported in PubChem BioAssay (Tox21).
Values joined by “and” are separate entries in the source; they are usually repeats but may differ in a detail not shown here. Identical values can stand only once. Records with an inconclusive call do not appear. Where a structure was tested more than once in an assay, its records may differ in their call. Active and inactive are the calls of the source. Unless noted, calls follow the shape of the dose curve; as a rule, active = well fitted curve in the direction sought with a large enough effect in the repeat runs; inconclusive = weak or mixed curves; inactive = no such curve, though single readings can be large; an effect the other way counts as inactive or inconclusive.

Legend:
[1] = qHTS assay to identify small molecule agonists of the peroxisome proliferator-activated receptor delta (PPARd) signaling pathway - cell viability counter screen (AID 743211); also: nearly all actives have a fitted effect of over 55% in size; also: potency is read from the fitted curve at half-maximal effect
Procedure, shortened: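 Viability of GeneBLAzer PPARd UAS-bla HEK293H cells was assessed after 17 h compound incubation at 37C, using CellTiter-Glo reagent added after the reporter read and luminescence recorded 30 min later.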

[2] = qHTS assay to identify small molecule antagonists of the peroxisome proliferator-activated receptor delta (PPARd) signaling pathway - cell viability counter screen (AID 743213); also: nearly all actives have a fitted effect of over 50% in size; also: potency is read from the fitted curve at half-maximal effect
Procedure, shortened: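 HEK293H cells with the PPARd UAS-bla reporter, co-treated 17 h at 37 C with compounds and L165041 (300 nM final), were lysed with CellTiter-Glo. Luminescence indicated viable cell content.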

[3] = qHTS assay to identify small molecule agonists of the farnesoid-X-receptor (FXR) signaling pathway - cell viability counter screen (AID 743218); also: nearly all actives have a fitted effect of over 45% in size; also: potency is read from the fitted curve at half-maximal effect
Procedure, shortened: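 After 16 h at 37 C with test compounds, FXR-bla HEK 293T cells were given LiveBLAzer B/G substrate for 2 h at RT and then CellTiter-Glo; luminescence was taken after 30 min.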

[4] = qHTS assay to identify small molecule antagonists of the farnesoid-X-receptor (FXR) signaling pathway - cell viability counter screen (AID 743221; active = well fitted cell-killing curve with a large enough effect in the repeat runs, not every such curve was filed as active; also: nearly all actives have a fitted effect of over 50% in size; also: potency is read from the fitted curve at half-maximal effect)
Procedure, shortened: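 Quantitative HTS of the Tox21 10K library run in parallel with the beta-lactamase reporter read. HEK 293T cells carrying a UAS-driven bla reporter got compound and 50 uM CDCA (final) for 16 h; ATP-based luminescence followed.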

[5] = qHTS assay to identify small molecule agonists of the vitamin D receptor (VDR) signaling pathway - cell viability counter screen (AID 743224); also: nearly all actives have a fitted effect of over 50% in size; also: potency is read from the fitted curve at half-maximal effect
Procedure, shortened: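 Here cell health was gauged by luminescent ATP detection (CellTiter-Glo, 30 min RT) in VDR-bla cells that had been incubated with test compounds for 16 h at 37C and 5% CO2.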

[6] = qHTS assay to identify small molecule antagonists of the vitamin D receptor (VDR) signaling pathway - cell viability counter screen (AID 743225); also: nearly all actives have a fitted effect of over 50% in size; also: potency is read from the fitted curve at half-maximal effect
Procedure, shortened: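 Cells (VDR-UAS-bla HEK 293T) are plated, rested 4 h at 37C, dosed with compound and 3 nM final 1-alpha,25-dihydroxy vitamin D3, and incubated 16 h. Viability is taken from CellTiter-Glo luminescence in the reporter wells.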

[7] = qHTS assay to identify small molecule agonists of the endoplasmic reticulum stress response signaling pathway (AID 1159516; active = well fitted activation curve with a large enough effect in the signal ratio in the repeat runs, not every such curve was filed as active; the % refers to the signal ratio)
Procedure, shortened: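 Reporter HeLa cells (ESRE-beta-lactamase) underwent 5 hr compound incubation at 37 C and 5% CO2 in quantitative HTS format. Detection followed 2 hr of FRET substrate loading at room temperature.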

[8] = qHTS assay to identify small molecule agonists of the endoplasmic reticulum stress response signaling pathway - cell viability counter screen (AID 1159517; calls by dose curve; also: nearly all actives have a fitted effect of over 50% in size; also: potency is read from the fitted curve at half-maximal effect)
Procedure, shortened: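 Counter-screen wells were identical to the reporter wells. Cells were plated at 1,500 per well and dosed for 5 hr, then read for luminescence 30 min after CellTiter-Glo addition.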

[9] = qHTS assay to identify small molecule antagonists of the retinoid-related orphan receptor gamma (ROR-gamma) signaling pathway - cell viability counter screen (AID 1159520); also: nearly all actives have a fitted effect of over 50% in size; also: potency is read from the fitted curve at half-maximal effect
Procedure, shortened: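 Tet-on ROR gamma CHO cells were given compounds for 2 hr, then doxycycline hyclate at 1 uM final, and incubated 16 hr at 37 C. Viability was measured as ATP content by CellTiter-Glo luminescence.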

[10] = qHTS assay to identify small molecule agonists of the AP-1 signaling pathway - cell viability counter screen (AID 1159525; calls by dose curve; also: nearly all actives have a fitted effect of over 55% in size; also: potency is read from the fitted curve at half-maximal effect)
Procedure, shortened: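 AP-1-bla ME-180 cells in Opti-MEM with 0.5% dialyzed FBS, compound exposure 5 h at 37 C in 15-point titration. Viability read in the same wells as ATP content by CellTiter-Glo luminescence, normalised to tetra-n-octylammonium bromide and DMSO controls.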

[11] = qHTS assay to identify small molecule agonists of the AP-1 signaling pathway (AID 1159526; calls by dose curve)
[12] = target: Peroxisome proliferator-activated receptor delta (Homo sapiens) (UniProt Q03181); experiment: qHTS assay to identify small molecule agonists of the peroxisome proliferator-activated receptor delta (PPARd) signaling pathway (AID 743212; calls by dose curve)
Procedure, shortened: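 Quantitative high-throughput agonist screen in a HEK293H beta-lactamase reporter line under UAS control. Compounds in DMSO, at 37 C. Fluorescence read after 2 h with FRET substrate at room temperature.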

[13] = target: Peroxisome proliferator-activated receptor delta (Homo sapiens) (UniProt Q03181); experiment: qHTS assay to identify small molecule antagonists of the peroxisome proliferator-activated receptor delta (PPARd) signaling pathway (AID 743215; active = well fitted inhibition curve with a large enough effect in the signal ratio in the repeat runs, not every such curve was filed as active; the % refers to the signal ratio;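 also: cells stimulated with agonist L165041 at 300 nM final during compound exposure; series mostly up to about 62 µM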)
Procedure, shortened: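 With L165041 present at 300 nM final, compounds were incubated 17 h at 37 C on PPARd UAS-bla HEK293H cells. A FRET-based beta-lactamase substrate was then applied for 2 h at room temperature and fluorescence intensity recorded.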

[14] = target: Vitamin D3 receptor (Homo sapiens) (UniProt P11473); experiment: qHTS assay to identify small molecule agonists of the vitamin D receptor (VDR) signaling pathway (AID 743222; calls by dose curve)
Procedure, shortened: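 VDR-bla cells were seeded, left 4 h, treated with compounds in DMSO for 16 h, incubated 2 h at RT with B/G FRET substrate, and read for fluorescence.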

[15] = target: Vitamin D3 receptor (Homo sapiens) (UniProt P11473); experiment: qHTS assay to identify small molecule antagonists of the vitamin D receptor (VDR) signaling pathway (AID 743223; active = well fitted inhibition curve with a large enough effect in the signal ratio in the repeat runs, not every such curve was filed as active; the % refers to the signal ratio)
Procedure, shortened: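 Fluorescence from LiveBLAzer B/G FRET substrate, read after 2 h at room temperature, reflects beta-lactamase reporter activity in VDR-bla cells treated 16 h at 37C with compounds and agonist 1alpha,25-dihydroxyvitamin D3 (3 nM final).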

[16] = target: Nuclear receptor ROR-gamma (Homo sapiens) (UniProt P51449); experiment: qHTS assay to identify small molecule antagonists of the retinoid-related orphan receptor gamma (ROR-gamma) signaling pathway (AID 1159521; also: nearly all actives have a fitted effect of over 50% in size; also: potency is read from the fitted curve at half-maximal effect)
Procedure, shortened: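 RORγ antagonism is scored from reduced reporter luminescence in Tet-on CHO cells. Induction used 1 uM final doxycycline hyclate for 16 h at 37 C, following a 2 h compound exposure.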

[17] = target: Retinoic acid receptor RXR-alpha (Homo sapiens) (UniProt P19793); experiment: qHTS assay to identify small molecule agonists of the RXR signaling pathway (AID 1159527; calls by dose curve; also: nearly all actives have a fitted effect of over 35% in size)
Procedure, shortened: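 qHTS of the Tox21 10K library in GeneBLAzer RXR-alpha HEK 293T cells carrying a beta-lactamase reporter […]; 16 hr treatment, 9-cis retinoic acid as agonist control, FRET read-out.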

[18] = target: Bile acid receptor (Homo sapiens) (UniProt Q96RI1); experiment: qHTS assay to identify small molecule agonists of the farnesoid-X-receptor (FXR) signaling pathway (AID 743220; active = well fitted activation curve with a large enough effect in the signal ratio in the repeat runs, not every such curve was filed as active; the % refers to the signal ratio)
Procedure, shortened: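 Beta-lactamase reporter under UAS control in GeneBLAzer FXR HEK 293T cells (5000/well) measured with LiveBLAzer FRET substrate after 2 h at room temperature. Compound exposure lasted 16 h at 37C.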

[19] = qHTS assay to identify small molecule agonists of the NFkB signaling pathway - cell viability counter screen (AID 1159515; calls by dose curve; also: nearly all actives have a fitted effect of over 55% in size; also: potency is read from the fitted curve at half-maximal effect)
Procedure, shortened: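 5 hr compound treatment of NFkB-bla ME-180 cells (2,000/well, seeded overnight beforehand), followed by reporter substrate for 1.5 hr. CellTiter-Glo added afterward; luminescence after 30 min RT.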

Measured: Potency

Bile acid receptor (Homo sapiens), sequence (Q96RI1 whole entry, looked up): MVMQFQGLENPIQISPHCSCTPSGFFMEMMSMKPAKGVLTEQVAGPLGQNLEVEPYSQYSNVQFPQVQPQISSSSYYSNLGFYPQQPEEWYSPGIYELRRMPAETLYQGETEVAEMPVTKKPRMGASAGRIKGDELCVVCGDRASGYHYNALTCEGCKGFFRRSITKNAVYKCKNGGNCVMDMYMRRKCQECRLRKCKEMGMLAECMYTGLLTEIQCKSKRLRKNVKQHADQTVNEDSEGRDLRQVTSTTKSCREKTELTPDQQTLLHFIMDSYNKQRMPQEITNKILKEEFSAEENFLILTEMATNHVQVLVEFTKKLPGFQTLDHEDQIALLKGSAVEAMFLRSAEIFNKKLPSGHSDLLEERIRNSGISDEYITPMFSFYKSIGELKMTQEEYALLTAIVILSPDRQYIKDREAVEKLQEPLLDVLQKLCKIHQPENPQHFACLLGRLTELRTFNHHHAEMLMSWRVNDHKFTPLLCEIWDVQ
Peroxisome proliferator-activated receptor delta (Homo sapiens), sequence (Q03181 whole entry, looked up): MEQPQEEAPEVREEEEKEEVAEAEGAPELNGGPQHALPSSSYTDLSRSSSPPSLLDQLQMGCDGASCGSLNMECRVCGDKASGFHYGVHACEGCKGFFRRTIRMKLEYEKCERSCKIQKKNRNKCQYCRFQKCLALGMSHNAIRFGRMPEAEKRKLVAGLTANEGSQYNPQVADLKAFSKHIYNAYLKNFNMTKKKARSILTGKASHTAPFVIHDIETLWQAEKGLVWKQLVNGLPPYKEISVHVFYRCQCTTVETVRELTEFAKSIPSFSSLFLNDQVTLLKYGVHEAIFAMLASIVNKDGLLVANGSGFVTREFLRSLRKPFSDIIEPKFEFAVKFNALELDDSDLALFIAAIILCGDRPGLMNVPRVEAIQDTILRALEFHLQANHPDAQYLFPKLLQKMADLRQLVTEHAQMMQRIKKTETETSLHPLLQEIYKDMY
Retinoic acid receptor RXR-alpha (Homo sapiens), sequence (P19793 whole entry, looked up): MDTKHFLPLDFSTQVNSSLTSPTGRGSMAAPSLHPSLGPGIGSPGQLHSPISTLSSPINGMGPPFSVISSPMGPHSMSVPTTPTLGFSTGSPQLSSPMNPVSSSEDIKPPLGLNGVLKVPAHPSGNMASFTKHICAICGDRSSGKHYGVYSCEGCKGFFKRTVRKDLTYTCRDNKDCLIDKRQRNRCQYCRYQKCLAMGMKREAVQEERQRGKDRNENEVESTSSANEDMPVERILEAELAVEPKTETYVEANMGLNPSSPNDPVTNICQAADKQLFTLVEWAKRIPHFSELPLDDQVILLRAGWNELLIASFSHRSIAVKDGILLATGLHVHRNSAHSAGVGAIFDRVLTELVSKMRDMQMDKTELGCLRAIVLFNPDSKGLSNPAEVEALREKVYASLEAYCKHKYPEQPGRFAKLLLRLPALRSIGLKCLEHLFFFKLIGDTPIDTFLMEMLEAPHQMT
Vitamin D3 receptor (Homo sapiens), sequence (P11473 whole entry, looked up): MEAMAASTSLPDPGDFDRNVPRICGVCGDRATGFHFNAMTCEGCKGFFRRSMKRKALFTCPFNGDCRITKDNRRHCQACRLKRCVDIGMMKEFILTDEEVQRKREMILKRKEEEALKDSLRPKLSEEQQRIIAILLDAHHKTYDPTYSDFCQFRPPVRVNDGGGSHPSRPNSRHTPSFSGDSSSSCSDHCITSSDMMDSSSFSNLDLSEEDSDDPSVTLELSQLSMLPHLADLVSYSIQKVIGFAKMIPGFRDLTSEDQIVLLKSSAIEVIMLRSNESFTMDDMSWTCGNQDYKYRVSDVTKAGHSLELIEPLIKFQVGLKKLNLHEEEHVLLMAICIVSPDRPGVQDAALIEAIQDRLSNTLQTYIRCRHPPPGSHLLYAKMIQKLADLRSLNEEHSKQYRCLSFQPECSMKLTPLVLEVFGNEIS

COC(=O)C1=C(C)NC(C)=C(C(=O)OCC(C)C)C1c1ccccc1[N+](=O)[O-] (stereo not given)
43.3 µM (active) and inactive: [9]
active: [5] 27.5 µM
21.9 µM (active) and inactive: [1] | [2]
inactive: [3] | [4] | [6] | [7] | [8] | [11]
24.5 µM (active) and inactive: [10]

O=C1c2ccccc2Cc2ccccc21
inactive: [12] | [2] | [13] | [3] | [4] | [14] | [15] | [5] | [6] | [7] | [8] | [9] | [16] | [10] | [11] | [17]

N#CC1(c2ccc(F)cc2)CCC(=O)CC1
inactive: [1] | [12] | [2] | [13] | [3] | [18] | [4] | [14] | [7] | [9] | [16] | [10] | [11] | [17]

c1cc(C(c2ccc(OCC3CO3)cc2)c2ccc(OCC3CO3)cc2)ccc1OCC1CO1 (stereo not given)
inactive: [2] | [4] | [19] | [10]

C[n+]1ccn(Cc2ccccc2)c1
inactive: [1] | [2] | [3] | [18] | [4] | [14] | [15] | [6] | [7] | [8] | [9] | [16] | [10] | [11] | [17]

NNC(=O)c1cccc(C(=O)NN)c1
inactive: [1] | [12] | [2] | [13] | [3] | [18] | [4] | [14] | [5] | [6] | [7] | [8] | [9] | [16] | [10] | [11] | [17]

CC[C@H](c1ccc(O)cc1)[C@@H](CC)c1ccc(O)cc1
inactive: [12] | [13] | [18] | [4] | [14] | [5] | [7] | [9] | [11]
54.5 µM (active) and inactive: [16]
active: [1] 54.9 µM
54.9 µM (active) and inactive: [10]

CC[C@H]1O[C@]2(CC[C@@H]1C)C[C@@H]1C[C@@H](C/C=C(\C)C[C@@H](C)/C=C/C=C3\CO[C@@H]4[C@H](O)C(C)=C[C@@H](C(=O)O1)[C@]34O)O2
active: [2] 15.3 µM | [3] 21.7 µM | [4] 17.2 µM | [5] 17.2 µM | [6] 21.7 µM | [19] 24.3 µM | [10] 21.7 µM

CCCCC(CC)COP(=O)(O)OCC(CC)CCCC (stereo not given)
active: [1] 55 µM | [3] 55 µM and 43.6 µM | [5] 55 µM | [8] 55 µM and 49 µM | [16] 54.6 µM and 48.6 µM
inactive: [18] | [4] | [15] | [6] | [7] | [9] | [10]

CCN(C(=O)N(CC)c1ccccc1)c1ccccc1
inactive: [1] | [2] | [3] | [4] | [6] | [7] | [8] | [9] | [16] | [10] | [11] | [17]

CNC(=O)c1ccccc1
inactive: [1] | [12] | [2] | [13] | [3] | [18] | [4] | [14] | [15] | [6] | [7] | [8] | [9] | [16] | [10] | [11] | [17]

C[C@H]1[C@H]2CC[C@H]3[C@@H]4CC=C5C[C@@H](N(C)C)CC[C@]5(C)[C@H]4CC[C@]23CN1C
inactive: [2] | [3] | [18] | [4] | [14] | [6] | [7] | [8] | [9] | [16] | [10] | [11] | [17]

O=C(c1ccc(O)cc1O)c1ccc(O)cc1O
inactive: [1] | [12] | [13] | [18] | [14] | [15] | [5] | [7] | [8] | [9] | [16] | [10] | [11] | [17]

CCCCCCCCCCC=O
inactive: [1] | [12] | [13] | [3] | [4] | [14] | [15] | [5] | [6] | [7] | [8] | [9] | [16] | [10] | [11] | [17]
